159 variants from a collection of fitness landscapes (doi:10.1016/j.celrep.2020.107928) can be followed below.

In all, about 81,000 sequences were measured (“one-hybrid fitness for binding NBS DNA”: median about -0.1, highest 2% from about 0.36 on). The full list was thinned out, with the highest values kept by preference. Bounds are passed on as bounds.

Sequences and labels used below:
B1: Caulobacter ParB omega fusion; a variant is named by its letters at X, in order, B8GW30 (parent)
chain: MESVVVGEPGMSEGRRGLGRGLSALLGEVDAAPAQAPGEQLGGSREAPIEILQRNPDQPRRTFREEDLEDLSNSIREKGVLQPILVRPSPDTAGEYQIVAGERAWRAAQRAGLKTVPIMVRELDDLAVLEIGIIENVQRADLNVLEEALSYKVLMEKFERTQENIAQTIGKSXSHVANXMRLLXLPDEVQSYLVSGELTAXHARAIAAAADPVALAKQIIEGGLSVRETEALARKAPNLSAGKSKGGRPPRVKDTDTQALESDLSSVLGLDVSIDHRGSTGTLTITYATLEQLDDLCNRLTRGI

The test covers variants of B1. Nature of the test: one-hybrid fitness for binding NBS DNA (the Noc-binding site; scaled: cognate 1, non-cognate 0); higher = stronger binding. The conditions noted are these: with NBS DNA site. In a few lines: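 Caulobacter ParB libraries with four specificity codons randomised were screened by bacterial one-hybrid selection in the E. coli USO strain, using a HIS3 reporter whose site lies 19 bp from the promoter. Selection ran for 48 hours at 37°C on M9 lacking histidine, with 0.1 mM IPTG and 5 mM 3-AT. Plasmids were Illumina-sequenced before and after selection, three replicate libraries were pooled, and variants with under 10 reads were dropped. Fitness is the log change in each variant's read ratio to wild type, rescaled against the cognate and non-cognate sites.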
GSGL: the “one-hybrid fitness for binding NBS DNA” value was no more than 0.2. In the case of NLCF it was no more than 0.2; in that of RCSH, 0.203. For RRSN, the “one-hybrid fitness for binding NBS DNA” value was 0.356. RRSP: the “one-hybrid fitness for binding NBS DNA” value was no more than 0.2. In the case of RRSD it was no more than 0.2; in that of RRSS, 0.643; in that of RRSH, 0.439. On to APVD, for which the “one-hybrid fitness for binding NBS DNA” value was no more than 0.2. The same measure for VPVL: no more than 0.2; for EKCM: no more than 0.2. As for GETM, the “one-hybrid fitness for binding NBS DNA” value was no more than 0.2. In the case of NDTS it was no more than 0.2; in that of HEHG, no more than 0.2. Consider WING, for which the “one-hybrid fitness for binding NBS DNA” value is no more than 0.2. As for QSWR, the “one-hybrid fitness for binding NBS DNA” value is 0.365. Regarding QTWC, the “one-hybrid fitness for binding NBS DNA” value was no more than 0.2.

As to QMWR, the “one-hybrid fitness for binding NBS DNA” value turned out to be 0.403. On to QRWR, for which the “one-hybrid fitness for binding NBS DNA” value turned out to be 0.796.

QTWK: the “one-hybrid fitness for binding NBS DNA” value is no more than 0.2. Regarding QMWS, the “one-hybrid fitness for binding NBS DNA” value stood at 0.261. The same measure for QRWD: no more than 0.2. On to QTWR, for which the “one-hybrid fitness for binding NBS DNA” value came out at 0.529. Take QLWR: the “one-hybrid fitness for binding NBS DNA” value was determined as 0.319. In the case of QIWR it was 0.304. Take QMWD: the “one-hybrid fitness for binding NBS DNA” value was no more than 0.2.

Take RLIM: the “one-hybrid fitness for binding NBS DNA” value is no more than 0.2.

On to HKDT, for which the “one-hybrid fitness for binding NBS DNA” value is no more than 0.2. With CTPT, the “one-hybrid fitness for binding NBS DNA” value was no more than 0.2. The same measure for QQGL: no more than 0.2; for TSVS: no more than 0.2. Regarding LDTG, the “one-hybrid fitness for binding NBS DNA” value was no more than 0.2. As for DILR, the “one-hybrid fitness for binding NBS DNA” value was no more than 0.2.

Take RKCV: the “one-hybrid fitness for binding NBS DNA” value was no more than 0.2.

QAWY: the “one-hybrid fitness for binding NBS DNA” value was no more than 0.2. With QKWR, the “one-hybrid fitness for binding NBS DNA” value worked out at 0.462.

Turning to QKWM, the “one-hybrid fitness for binding NBS DNA” value was no more than 0.2. QAWR: the “one-hybrid fitness for binding NBS DNA” value came out at 0.348. In the case of QPWR it was no more than 0.2. On to QKWF, for which the “one-hybrid fitness for binding NBS DNA” value is no more than 0.2. For QKWD, the “one-hybrid fitness for binding NBS DNA” value is 0.405. In the case of QKWY, the “one-hybrid fitness for binding NBS DNA” value is no more than 0.2. Regarding QKWS, the “one-hybrid fitness for binding NBS DNA” value worked out at 0.33. On to QCWR, for which the “one-hybrid fitness for binding NBS DNA” value was 0.49. Take RLLS: the “one-hybrid fitness for binding NBS DNA” value was determined as 0.266. In the case of SITS, the “one-hybrid fitness for binding NBS DNA” value is no more than 0.2. Regarding LTLV, the “one-hybrid fitness for binding NBS DNA” value is no more than 0.2.

Consider SPPA, for which the “one-hybrid fitness for binding NBS DNA” value was no more than 0.2. For the variant RREH, the “one-hybrid fitness for binding NBS DNA” value amounted to 0.296. RRYH: the “one-hybrid fitness for binding NBS DNA” value turned out to be 0.436. In the case of RSRH, the “one-hybrid fitness for binding NBS DNA” value was found to be 0.335. Turning to RRRH, the “one-hybrid fitness for binding NBS DNA” value is 0.808.

With RCRH, the “one-hybrid fitness for binding NBS DNA” value was determined as 0.46.

Regarding RPRH, the “one-hybrid fitness for binding NBS DNA” value is no more than 0.2. Consider RRRL, for which the “one-hybrid fitness for binding NBS DNA” value was 0.25. With RRRE, the “one-hybrid fitness for binding NBS DNA” value was found to be 0.219. With RRPH, the “one-hybrid fitness for binding NBS DNA” value came out at 0.294.

As to SHTT, the “one-hybrid fitness for binding NBS DNA” value was no more than 0.2. In the case of VASP it was no more than 0.2.

Take SECF: the “one-hybrid fitness for binding NBS DNA” value is no more than 0.2.

For the variant NISL, the “one-hybrid fitness for binding NBS DNA” value was no more than 0.2.

QYKC: the “one-hybrid fitness for binding NBS DNA” value was found to be 0.371. With QYDC, the “one-hybrid fitness for binding NBS DNA” value is no more than 0.2.

As to QYRC, the “one-hybrid fitness for binding NBS DNA” value was found to be 0.38. For QYVC, the “one-hybrid fitness for binding NBS DNA” value was no more than 0.2.

Consider QYNC, for which the “one-hybrid fitness for binding NBS DNA” value was no more than 0.2. Take QYYC: the “one-hybrid fitness for binding NBS DNA” value was no more than 0.2. In the case of MESV it was no more than 0.2. Consider SGNS, for which the “one-hybrid fitness for binding NBS DNA” value was no more than 0.2.

GITD: the “one-hybrid fitness for binding NBS DNA” value was no more than 0.2.

Turning to RVSA, the “one-hybrid fitness for binding NBS DNA” value is no more than 0.2. The same measure for RMCF: no more than 0.2. For the variant RMCL, the “one-hybrid fitness for binding NBS DNA” value was no more than 0.2. As for RLCT, the “one-hybrid fitness for binding NBS DNA” value stood at 0.396. Consider RLGC, for which the “one-hybrid fitness for binding NBS DNA” value was no more than 0.2. On to RLLT, for which the “one-hybrid fitness for binding NBS DNA” value was determined as 0.337. Consider RMCT, for which the “one-hybrid fitness for binding NBS DNA” value was determined as 0.366. Consider RLGT, for which the “one-hybrid fitness for binding NBS DNA” value is 0.389. Take RLYT: the “one-hybrid fitness for binding NBS DNA” value came to 0.391. With RLCP, the “one-hybrid fitness for binding NBS DNA” value was no more than 0.2.

For RLGM, the “one-hybrid fitness for binding NBS DNA” value was no more than 0.2. The same measure for RLPT: no more than 0.2; for RLCH: no more than 0.2; for APPM: no more than 0.2. On to YKNV, for which the “one-hybrid fitness for binding NBS DNA” value is no more than 0.2.

Consider MWIF, for which the “one-hybrid fitness for binding NBS DNA” value was no more than 0.2. With QMEK, the “one-hybrid fitness for binding NBS DNA” value is no more than 0.2. Turning to LNIR, the “one-hybrid fitness for binding NBS DNA” value is no more than 0.2. For FVCG, the “one-hybrid fitness for binding NBS DNA” value was no more than 0.2. Regarding LKHR, the “one-hybrid fitness for binding NBS DNA” value is no more than 0.2. Take RLWT: the “one-hybrid fitness for binding NBS DNA” value amounted to 0.23. For RLSP, the “one-hybrid fitness for binding NBS DNA” value was no more than 0.2. RLHT: the “one-hybrid fitness for binding NBS DNA” value was 0.437.

For the variant RLRT, the “one-hybrid fitness for binding NBS DNA” value was determined as 0.657. On to RLSH, for which the “one-hybrid fitness for binding NBS DNA” value was no more than 0.2.

As to RLHN, the “one-hybrid fitness for binding NBS DNA” value is no more than 0.2. On to RTCK, for which the “one-hybrid fitness for binding NBS DNA” value was no more than 0.2. For RTCC, the “one-hybrid fitness for binding NBS DNA” value was no more than 0.2. On to RLIT, for which the “one-hybrid fitness for binding NBS DNA” value was determined as 0.23. As for RTCT, the “one-hybrid fitness for binding NBS DNA” value stood at 0.531.

On to RLST, for which the “one-hybrid fitness for binding NBS DNA” value was 0.46. Regarding RLHY, the “one-hybrid fitness for binding NBS DNA” value was no more than 0.2. For FWLT, the “one-hybrid fitness for binding NBS DNA” value is no more than 0.2. The same measure for PFLT: no more than 0.2; for THKK: no more than 0.2; for QSNE: no more than 0.2. As for SMHG, the “one-hybrid fitness for binding NBS DNA” value is no more than 0.2. Turning to TFYD, the “one-hybrid fitness for binding NBS DNA” value was no more than 0.2. For RPCT, the “one-hybrid fitness for binding NBS DNA” value is no more than 0.2.

Take RLQN: the “one-hybrid fitness for binding NBS DNA” value was no more than 0.2. Regarding RLKP, the “one-hybrid fitness for binding NBS DNA” value was no more than 0.2. The same measure for RLQT: 0.462; for RSCT: 0.281; for RLVT: 0.236. In the case of RLNT, the “one-hybrid fitness for binding NBS DNA” value is 0.528. For RLNH, the “one-hybrid fitness for binding NBS DNA” value was determined as 0.201. Consider RLKT, for which the “one-hybrid fitness for binding NBS DNA” value amounted to 0.644.

As for RLDT, the “one-hybrid fitness for binding NBS DNA” value is no more than 0.2. In the case of RLQD, the “one-hybrid fitness for binding NBS DNA” value is no more than 0.2.

With RCCT, the “one-hybrid fitness for binding NBS DNA” value came to 0.39. On to KERP, for which the “one-hybrid fitness for binding NBS DNA” value was no more than 0.2. SPFL: the “one-hybrid fitness for binding NBS DNA” value is no more than 0.2. The same measure for PQIR: no more than 0.2; for QSHW: no more than 0.2. With AERM, the “one-hybrid fitness for binding NBS DNA” value was no more than 0.2.

In the case of QSMN, the “one-hybrid fitness for binding NBS DNA” value was no more than 0.2. As to QSMR, the “one-hybrid fitness for binding NBS DNA” value worked out at 0.456. The same measure for QAMH: 0.219; for QTMR: 0.656. For the variant QSMH, the “one-hybrid fitness for binding NBS DNA” value was no more than 0.2. For the variant QTMC, the “one-hybrid fitness for binding NBS DNA” value was no more than 0.2.

Consider QTMY, for which the “one-hybrid fitness for binding NBS DNA” value came out at 0.232. As for EMMN, the “one-hybrid fitness for binding NBS DNA” value was no more than 0.2. Turning to QAMR, the “one-hybrid fitness for binding NBS DNA” value turned out to be 0.45.

With EMMK, the “one-hybrid fitness for binding NBS DNA” value came out at 0.405. Turning to EMMS, the “one-hybrid fitness for binding NBS DNA” value is no more than 0.2. In the case of QAMN, the “one-hybrid fitness for binding NBS DNA” value was no more than 0.2. With LIRV, the “one-hybrid fitness for binding NBS DNA” value is no more than 0.2.

Take RMDQ: the “one-hybrid fitness for binding NBS DNA” value was no more than 0.2.

For the variant VSTS, the “one-hybrid fitness for binding NBS DNA” value is no more than 0.2. Turning to CNRT, the “one-hybrid fitness for binding NBS DNA” value is no more than 0.2.

Regarding IWRR, the “one-hybrid fitness for binding NBS DNA” value was no more than 0.2. Take PMRP: the “one-hybrid fitness for binding NBS DNA” value is no more than 0.2. For the variant TVTG, the “one-hybrid fitness for binding NBS DNA” value was no more than 0.2. In the case of HFAM it was no more than 0.2; in that of DPVR, no more than 0.2. With CHNI, the “one-hybrid fitness for binding NBS DNA” value was no more than 0.2. On to QMMR, for which the “one-hybrid fitness for binding NBS DNA” value stood at 0.523. On to QKMR, for which the “one-hybrid fitness for binding NBS DNA” value is 0.51. With QMML, the “one-hybrid fitness for binding NBS DNA” value is no more than 0.2. For the variant QPMR, the “one-hybrid fitness for binding NBS DNA” value is no more than 0.2. For the variant QRMM, the “one-hybrid fitness for binding NBS DNA” value came out at 0.334. For QKMC, the “one-hybrid fitness for binding NBS DNA” value is no more than 0.2.

As to QRMR, the “one-hybrid fitness for binding NBS DNA” value worked out at 0.971. Turning to QKMK, the “one-hybrid fitness for binding NBS DNA” value was no more than 0.2.

For QMMD, the “one-hybrid fitness for binding NBS DNA” value was no more than 0.2. With QRMF, the “one-hybrid fitness for binding NBS DNA” value came to 0.25.

Regarding QIMR, the “one-hybrid fitness for binding NBS DNA” value amounted to 0.348. For the variant QCMR, the “one-hybrid fitness for binding NBS DNA” value stood at 0.589.
